Measured values taken from publication PMC5540273 (PLoS ONE, 2017).

How the values were obtained:
Conditions in all cases: concentration: 1 μM, replicates: in singlicate; n = 1
MTOR = tested on: MTOR
MUSK = tested on: MUSK
MYLK2 = tested on: MYLK2
MYLK4 = tested on: MYLK4
MYLK = tested on: MYLK
MYO3A = tested on: MYO3A
MYO3B = tested on: MYO3B
NDR1 = tested on: T1, NDR1
T1 construct: gene STK38

NDR2 = tested on: NDR2
NEK10 = tested on: NEK10
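Also: KINOMEscan kinase panel screen.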

SMILES	%Inh (MTOR) [%]	%Inh (MUSK) [%]	%Inh (MYLK2) [%]	%Inh (MYLK4) [%]	%Inh (MYLK) [%]	%Inh (MYO3A) [%]	%Inh (MYO3B) [%]	%Inh (NDR1) [%]	%Inh (NDR2) [%]	%Inh (NEK10) [%]
Cl.NC(=O)c1cccc(Nc2nccc(Nc3ccc(Oc4c(Cl)cccc4Cl)c(Cl)c3)n2)c1 [GW659009]	0	5	0	0	0	0	0	17	0	0
CN(C)S(=O)(=O)c1cc(-c2ccc3nccc(-c4cccc(S(N)(=O)=O)c4)c3c2)cnc1N [GSK1669921]	100	16	0	11	35	0	1	17	0	9
Cl.Cl.NCC(NCc1ccc(-c2ccnc3[nH]ccc23)s1)c1ccccc1 (centres unmarked) [GSK1321565]	43	13	5	99.8	59	34	0	53	31	27
NCCCC(NC(=O)c1cc(Br)c(-c2ccnc3[nH]ccc23)s1)c1ccccc1.O=C(O)C(F)(F)F.O=C(O)C(F)(F)F (centres unmarked) [GSK1287544]	3	8	30	99.6	23	0	0	95.7	86	20
Nc1n[nH]c2cnc(-c3ccccc3)cc12 [SB-642124]	14	99.9	6	69	3	8	0	20	0	47
CCc1ccc(-c2ccc3c(c2)-c2c(cnn2C)S(=O)(=O)N3C)cc1	0	14	0	1	0	16	25	0	0	9
Cc1ccc(C)c(NC(=O)NC2CCN(c3ccnc(Nc4ccc(F)cc4)n3)C2)c1 (centres unmarked) [GSK1379720]	15	5	0	0	2	5	0	0	0	9
COc1ccc(Nc2nccc(NCCNC(=O)c3cc4ccccc4s3)n2)cc1 [GSK1379896]	0	8	0	6	18	5	0	9	0	0
COc1cccc(-c2ccc3c(NC(=O)C4CC4)n[nH]c3n2)c1 [SB-710903]	20	0	78	6	11	45	0	10	16	20
COc1cccc(C2=C(Nc3ccc(Cl)c(C(=O)O)c3)C(=O)NC2=O)c1 [SB-390769]	18	17	21	60	100	20	0	100	0	73
O=C(Nc1cccc(-c2nn3ccccc3c2-c2ccnc(Nc3cccc(F)c3)n2)c1)c1c(F)ccc(F)c1Cl [GSK357952]	0	11	10	0	5	0	0	41	0	44
Cc1ccc(F)c(C(=O)Nc2cccc(-c3nn4ccccc4c3-c3ccnc(Nc4cccc(F)c4)n3)c2)c1F [GSK361061]	13	22	17	0	33	10	0	15	0	11
Nc1ncnc2c1nc(-c1ccccc1)n2-c1ccccc1 [SKF-97293]	8	11	0	25	32	13	38	32	14	21
Cn1cc(-c2[nH]c3cc(NC(=O)[C@H](N)C4CCCCC4)cc4c3c2C=NNC4=O)cn1	17	12	47	98.7	24	5	0	93.1	75	54
COc1cccc(NC(=O)NC2CCN(c3ccnc(Nc4cc(OC)c(OC)c(OC)c4)n3)C2)c1 (centres unmarked) [GSK1379763]	7	5	0	0	17	12	0	0	0	15
Cl.Cl.NCC(NC(=O)c1cc(-c2ccccc2)c(-c2ccnc3[nH]ccc23)s1)c1ccccc1 (centres unmarked) [GSK1321561]	0	13	17	94.9	26	14	0	24	16	25

SMILES	%Inh (MTOR) [%]	%Inh (MUSK) [%]	%Inh (MYLK2) [%]	%Inh (MYLK4) [%]	%Inh (MYLK) [%]	%Inh (MYO3A) [%]	%Inh (MYO3B) [%]	%Inh (NDR1) [%]	%Inh (NDR2) [%]	%Inh (NEK10) [%]
CCn1c(-c2nonc2N)nc2c(C#CC(C)(C)O)ncc(OCCCCN)c21.O=C(O)C(F)(F)F.O=C(O)C(F)(F)F [GSK507274]	19	15	48	0	0	12	5	7	0	15
COC(=O)Nc1nc2cc(Oc3ccc(NC(=O)Nc4cc(C(F)(F)F)ccc4F)cn3)ccc2[nH]1.Cl.Cl [GW681170]	2	99.4	0	0	16	21	0	20	14	7
Cl.c1ccc(-c2ccc3c(Nc4ccc5[nH]ncc5c4)ccnc3c2)nc1 [GW440137]	7	7	5	11	26	36	0	8	10	1
CNC(=O)c1ccccc1Nc1nc(Nc2ccc(N3CCOCC3)cc2)ncc1Cl.Cl [GSK1576028]	8	74	74	99.9	94	48	0	97.9	91.3	24
c1ccc(-c2n[nH]cc2Nc2ccnc3ccccc23)nc1 [GW694077]	11	7	0	99.9	22	25	0	0	4	95.7
CCn1c(-c2nonc2N)nc2c(C#CC(C)(C)O)nc(OC[C@H](N)c3ccccc3)cc21 [GSK943949]	20	0	0	0	12	0	0	34	2	34
Cl.c1ccc(-c2ccc3c(Nc4ccc5[nH]ccc5c4)ccnc3c2)nc1 [GW440138]	4	0	0	0	13	23	0	0	27	1
COc1cc(Nc2nccc(N3CCC(NC(=O)c4cc5ccccc5s4)C3)n2)cc(OC)c1OC (centres unmarked) [GSK1379760]	34	1	13	3	0	17	0	12	0	18
CC(C)(C)c1ccc2nccc(Nc3cccc(O)c3)c2c1 [GW856795]	0	0	0	0	20	6	5	0	0	0
COC(=O)Nc1nc2ccc(Oc3ccc(NC(=O)Nc4cc(C(F)(F)F)ccc4F)cc3)cc2n1C.Cl [GW692089]	28	98.5	36	0	0	17	0	24	45	1
O=C(Nc1n[nH]c2cc(-c3ccoc3)ccc12)C1CC1 [SB-738481]	0	0	89	19	29	0	0	6	0	0
Cc1cccc(Nc2nc(N[C@H]3CCNC3)ncc2C(N)=O)c1.Cl [GSK2197149]	0	0	0	81	16	2	0	0	0	56
CN(C)Cc1ccc(-c2ccc3c(Nc4ccc(Oc5ccccn5)cc4)ccnc3c2)o1 [GW567148]	8	0	0	0	4	0	0	6	0	13
COc1cc(Nc2nccc(-c3c(-c4cccc(NC(=O)c5c(F)cccc5F)c4)nn4ccccc34)n2)cc(OC)c1OC [GSK323521]	33	23	91.6	5	8	26	100	22	0	10
O=C(Nc1cccc(-c2nn3ccccc3c2-c2ccnc(Nc3cccc(C(F)(F)F)c3)n2)c1)c1c(F)cccc1F [GSK292658]	0	10	0	0	0	0	0	0	0	0
c1ccc(Oc2ccc(Nc3ccnc4cc(-c5ccc(CNCCN6CCOCC6)o5)ccc34)cc2)nc1 [GW567145]	23	1	0	0	0	24	0	16	40	0
